p53null 32C kill – kills p53 null cells at the permissive temperature; H1299-neo p53 null cells, ATP luminescence, 24 h, 32C; Potency, µM (top dose mostly 46.1 µM), for inactives: at the highest dose activity change, negative = cytotoxicity, hits mostly cytotoxic; 55,000 compounds, 0.62% hits;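 also: potency is read from the fitted curve at half-maximal effect; 0% = DMSO only and -100% = full killing by 100 µM tamoxifen; nearly all actives have a fitted effect of over 55% in size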
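H1299-neo, 600 cells/well; overnight 37C; cpd up to 46 uM, 24 h at 32C; ATPlite luminescence after 20 min RT; normalized to DMSO (0%) and tamoxifen 100 uM (100% kill); Hill-fit AC50.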
GALC G270D act – raises human GALC G270D mutant activity in cells; Potency, µM (top dose mostly 57.5 µM), actives largely listed as activators; 45,000 compounds, 0.1% hits; 145M-Twi-hGALC-G270D cells (Twitcher mouse brain line with human GALC G270D), HMU-beta-Gal fluorescence, 48 h; also: potency is read from the fitted curve at half-maximal effect; 0% is about no effect; nearly all actives have a fitted effect of over 65% in size
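Brain-derived Twitcher mouse 145M-Twi cells stably expressing human GALC-G270D or wild-type GALC, treated live, then residual GALC activity read by fluorescence of HMU-b-Gal substrate (0.1 mM final) in citrate-phosphate buffer pH 5.2 with sodium taurocholate. Signal increase indicates enhancement.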
PMP22 txn prim – modulators of PMP22 gene transcription in S16 Schwann cells; S16 Pmp22-F2sN Schwann cells, FLuc/NLuc coincidence luminescence, 24 h; Potency, µM (doses to about 57.5 µM), without a hit: top-dose activity change, negative = inhibition, usual class: inhibitors; 43,000 compounds, 2% hits; active = clear falling dose curves in both reporters; inconclusive = both reporters move, but less clearly or upward; inactive = either reporter flat; the % is the NLuc reporter signal; also: potency is read from the fitted curve at half-maximal effect; % is scaled to controls: 0 for no effect and ±100 for the full control effect
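Luminescent read-out of sequential FLuc and NLuc signals from a reporter embedded in the Pmp22 3' UTR of S16 Schwann cells, taken after 24 h compound exposure at 37C; compounds reducing both signals score as inhibitors of expression.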
S16 viability – toxic to S16 Pmp22-F2sN Schwann cells; S16 Pmp22-F2sN Schwann cells viability, CellTiter-Glo, 24 h; Potency, µM (titrated, usually from 57.5 µM), for the others: at the top dose activity change, negative = cytotoxicity, actives largely listed as cytotoxic; 43,000 compounds, 0.48% hits; also: potency is read from the fitted curve at half-maximal effect; % is scaled to controls: 0 for no effect and ±100 for the full control effect; nearly all actives have a fitted effect of over 65% in size
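Used to flag compounds lowering reporter output through toxicity, this quantitative HTS measures ATP-based CellTiter-Glo luminescence in S16 Pmp22-F2sN Schwann cells after 24 h compound exposure at 37C.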
p53null 39C kill – kills p53 null cells at the nonpermissive temperature | 55,000 compounds, 0.97% hits | H1299 p53-null (neo) cells, 39C, ATPlite viability, 24 h | Potency, µM (series often up to 46.1 µM), without a hit: at the highest dose activity, negative = cell killing, hits mostly cytotoxic;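 also: potency is read from the fitted curve at half-maximal effect; 0% = DMSO only and -100% = full killing by 100 µM tamoxifen; nearly all actives have a fitted effect of over 50% in size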
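ATP-luminescence viability readout (ATPlite, 20 min RT) after 24 hr compound treatment at 39C of H1299-neo or H1299-p53A138V cells; titration up to 46 uM; normalized to DMSO and 100 uM tamoxifen; Hill-fit AC50.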
pS6 MEF inh – reduces mTORC1 signaling in Tsc2 and p53 null MEF cells; Tsc2-/- p53-/- MEF, phospho-rpS6 immunofluorescence/PI, 24 h; Potency, µM (highest dose often 38.3 µM), for the others: at the highest dose activity change, negative = inhibition, most hits filed as inhibitors; 44,000 compounds, 0.78% hits;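 also: potency is read from the fitted curve at half-maximal effect; plate controls were DMSO for no effect and rapamycin for full effect; nearly all actives have a fitted effect of over 50% in size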
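Immunofluorescence of rpS6 phosphorylation in Tsc2-/-, p53-/- MEFs after 24 h compound exposure, normalized to propidium iodide signal. Activity is expressed as % positive cells, thresholded with 7.5 nM rapamycin.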
NLuc saturating – inhibits NanoLuc at saturating substrate, PMP22 counter-screen | 690 compounds, 4% hits | AID 1508638 | Potency, µM (titrated, usually from 57.5 µM), inactives show at the highest dose activity change, negative = inhibition, usual class: inhibitors | Secreted NLuc enzyme (filtered S16 cell medium), Nano-Glo luminescence | shares compounds with PMP22 txn prim; also: potency is read from the fitted curve at half-maximal effect; % is scaled to controls: 0 for no effect and ±100 for the full control effect
NLuc Km counter – counter-screen for PMP22 expression modulators: NanoLuc inhibition at Km | shares compounds with PMP22 txn prim | secreted NLuc enzyme, coelenterazine luminescence, Km conditions | Potency, µM (doses to about 57.5 µM), without a hit: top-dose activity change, negative = inhibition, actives largely listed as inhibitors | 690 compounds, 5% hits | AID 1508639; also: potency is read from the fitted curve at half-maximal effect; % is scaled to controls: 0 for no effect and ±100 for the full control effect
FLuc ctr PMP22 – firefly luciferase enzyme inhibition artifact for PMP22 screen. shares compounds with PMP22 txn prim. Potency, µM (doses to about 57.5 µM), inactives show top-dose activity, negative = inhibition, actives largely listed as inhibitors. 690 tested, under 10 active. purified P. pyralis FLuc, luminescence, 10 min; also: % of control where 0% means no effect
Target sequence (P08659 whole entry, looked up): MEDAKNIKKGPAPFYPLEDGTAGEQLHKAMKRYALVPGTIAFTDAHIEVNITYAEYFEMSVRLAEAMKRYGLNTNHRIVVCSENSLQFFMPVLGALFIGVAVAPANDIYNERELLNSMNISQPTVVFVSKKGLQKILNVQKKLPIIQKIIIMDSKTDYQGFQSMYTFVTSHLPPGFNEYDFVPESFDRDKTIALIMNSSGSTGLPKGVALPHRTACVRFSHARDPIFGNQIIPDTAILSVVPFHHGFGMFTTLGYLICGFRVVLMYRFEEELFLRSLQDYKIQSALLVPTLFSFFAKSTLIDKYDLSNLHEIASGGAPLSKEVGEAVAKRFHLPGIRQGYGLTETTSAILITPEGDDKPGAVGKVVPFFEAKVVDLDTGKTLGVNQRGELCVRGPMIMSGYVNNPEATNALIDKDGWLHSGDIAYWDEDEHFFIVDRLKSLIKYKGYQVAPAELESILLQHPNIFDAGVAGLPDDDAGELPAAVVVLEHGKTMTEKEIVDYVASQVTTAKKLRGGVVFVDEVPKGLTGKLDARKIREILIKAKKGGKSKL
S16 viab conf – S16 Schwann cell cytotoxicity, confirmatory; shares compounds with PMP22 txn prim; S16 Schwann cells viability, CellTiter-Glo ATP luminescence, 24 h; Potency, µM (titrated, usually from 57.5 µM), for inactives: at the highest dose activity change, negative = viability loss, most hits filed as cytotoxic; 690 compounds, 7% hits; AID 1508641; also: potency is read from the fitted curve at half-maximal effect; % is scaled to controls: 0 for no effect and ±100 for the full control effect
PMP22 txn conf – confirmation of modulators of PMP22 gene transcription in S16 cells. AID 1508646. 690 compounds, 22% hits. Potency, µM (series often up to 57.5 µM), for the others: at the top dose activity change, negative = inhibition, most hits filed as inhibitors. S16 Schwann cells Pmp22-F2sN, dual luciferase, 24 h. shares compounds with PMP22 txn prim; active = clear falling dose curves in both reporters; inconclusive = both reporters move, but less clearly or upward; inactive = either reporter flat; the % is the FLuc reporter signal; also: potency is read from the fitted curve at half-maximal effect
PMP22 HiBiT cnf – rat PMP22 protein level modulation, confirmatory. shares compounds with PMP22 txn prim. S16 Schwann cells Pmp22-HiBiT, luminescence, 48 h. Potency, µM (titrated, usually from 27.9 µM), for inactives: at the highest dose activity change, negative = inhibition, most hits filed as inhibitors. 95 tested, under 10 active
Target sequence (P25094 whole entry, looked up): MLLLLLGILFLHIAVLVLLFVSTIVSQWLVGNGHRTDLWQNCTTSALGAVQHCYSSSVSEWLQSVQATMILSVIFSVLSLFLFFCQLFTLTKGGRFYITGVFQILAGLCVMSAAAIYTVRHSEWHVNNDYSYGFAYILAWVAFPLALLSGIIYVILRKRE
Active calls of the source: *; i = inactive; ? = inconclusive; / = not tested or not shown. Sampled rows, rich in hits. Any-hit rate of the full collection: about 3%. Unless noted, calls follow the shape of the dose curve; as a rule, active = well fitted curve in the direction sought with a large enough effect; inconclusive = small, poorly fitted or top-dose-only effect, or another doubt; inactive = no such curve, though single readings can be large; an effect the other way counts as inactive or inconclusive.

SMILES | p53null 32C kill | GALC G270D act | PMP22 txn prim | S16 viability | p53null 39C kill | pS6 MEF inh | NLuc saturating | NLuc Km counter | FLuc ctr PMP22 | S16 viab conf | PMP22 txn conf | others
CCCn1c(=N)c(C(=O)NC(C)c2ccccc2)cc2c(=O)n3ccccc3nc21 (stereo not drawn) | -11% | i | 14µM* | 0% | 11% | 0% | -10% | -16% | -5% | 14% | 4.6µM* | PMP22 HiBiT cnf=-17%
Cn1c(=O)c2cc(C(=O)NCCCN3CCN(c4ccc(F)cc4)CC3)sc2c2ccccc21 | -2% | i | 19µM* | 2% | -26% | 0% | ? | -10% | 5% | 34µM* | ?
Cc1cn2c(=O)cc(COC(=O)c3ccc(NC(=O)c4ccc(F)cc4)cc3)nc2s1 | -12% | i | -6% | -29% | 5% | 33% | / | / | / | / | /
COc1ccc2nc(NC(=O)c3nc(SCc4ccccc4F)ncc3Cl)sc2c1 | -6% | i | -1% | 11% | 13% | 2% | / | / | / | / | /
CCNC(=O)CC1SC(=Nc2ccccc2C)N(C)C1=O (stereo not drawn) | -1% | / | / | / | 15% | / | / | / | / | / | /
COc1ccc(-n2nc3c(N4CCC(C(=O)NCc5ccccc5C)CC4)nnc(C)c3c2C)cc1 | ? | i | ? | ? | ? | -2% | / | / | / | / | /
COc1ccc(OC)c(NC(=O)Cn2c(=O)c3cccn3c3ccccc32)c1 | 25% | i | ? | -2% | 108% | 9% | ? | ? | 1% | -8% | -32%
CCN1CCOC(=O)C1CC(=O)Nc1cc(Cl)ccc1OC (stereo not drawn) | / | i | 19µM* | ? | / | ? | -8% | 0% | 4% | 7% | ?
CCCCN(CCCC)CCCNC(=O)c1ccc2nc(N3CCCCC3)sc2c1 | -2% | i | 8% | 11% | -14% | 0% | / | / | / | / | /
Cc1ccc(NC(=O)c2oc3ccc(S(=O)(=O)N4CCCCC4)cc3c2C)cc1C | -4% | i | -26% | -5% | 6% | 3% | / | / | / | / | /
Cc1cccc(-c2nc(SCC(=O)Nc3ccc4c(c3)OCCO4)c(-c3ccccc3)[nH]2)c1 | -17% | i | ? | ? | ? | -16% | / | / | / | / | /
CC1=Nc2cc(C(=O)NC3CCC(C)CC3)ccc2Sc2c(C)ccc(C)c21 (stereo not drawn) | 27% | i | -116% | 4% | ? | -11% | / | / | / | / | /
O=C(Nc1ccc(F)cc1F)C1CCN(C(=O)c2cnn(-c3ccccc3)c2-n2cccc2)CC1 | -4% | i | -21% | -12% | 1% | 1% | / | / | / | / | /
COc1cccc(NC(=O)c2oc3ccccc3c2NC(=O)c2cc3ccccc3o2)c1 | -9% | ? | ? | 18% | ? | -2% | / | / | / | / | /
CCN(C(=O)c1cc2c(s1)-c1ccccc1OC2)c1cccc(C(F)(F)F)c1 | 14% | i | 20µM* | 4% | 19% | -9% | ? | -20% | 0% | ? | -23%
CCC(=O)C1=C(c2cccc([N+](=O)[O-])c2)N(C(=O)CC)n2c(nnc2-c2ccccc2)S1 | -14% | i | 3µM* | 6% | 19% | -3% | ? | ? | 0% | 16% | 11µM* | PMP22 HiBiT cnf=-1%
COc1cccc(N2CCN(C(=O)c3ccc(CS(=O)c4cccc(Cl)c4)o3)CC2)c1 (stereo not drawn) | -3% | i | 5µM* | -14% | -20% | ? | ? | ? | 1% | -8% | ?
CCOC(=O)c1ccc(NC(=O)CN2C(=O)CC(c3ccc(C)c(C)c3)=Nc3ccccc32)cc1 | -3% | i | 5% | -14% | 11% | -15% | / | / | / | / | /
O=C(NC1CCCC1)C(c1ccccc1)N(C(=O)c1ccno1)c1ccccc1 (stereo not drawn) | -11% | / | / | / | 1% | / | / | / | / | / | /
CCOC(=O)CNC(=O)N1CCN(c2nnc(C)c3c(C)n(-c4ccc(Cl)cc4)nc23)CC1 | 1% | i | -11% | 0% | -12% | 4% | / | / | / | / | /
O=C(CSc1nc2c([nH]c3ccccc32)c(=O)n1-c1ccc(Cl)cc1)NC1CCCCC1 | -25% | i | 13µM* | ? | 22% | -1% | -4% | 12% | -4% | ? | 17µM*
Cc1ccccc1-n1c(SCC(=O)c2ccccc2)nnc1-c1ccc(F)cc1 | 55% | i | 18µM* | ? | 2% | ? | 1.4µM* | 1.7µM* | 4% | -4% | ?
CC1=Nc2cc(C(=O)NC3CCCCC3)ccc2Sc2ccc(Cl)cc21 | 40% | i | 6µM* | -6% | 19% | ? | -4% | 0% | 2% | -5% | 8.7µM*
CC(=O)Nc1cccc2c1C(=O)N(c1ccc(C)cc1)C2=O | -9% | / | / | / | -8% | / | / | / | / | / | /
COc1ccc(-c2onc(C)c2C)cc1S(=O)(=O)NCc1ccc(C)o1 | 9% | i | 8.9µM* | -13% | -8% | -10% | -3% | 1% | 10% | -10% | ?

High-throughput results: PubChem, National Center for Advancing Translational Sciences (NCATS)
